# Measured values taken from PubChem BioAssay (EPA / NIEHS).
# Active and inactive are the calls of the source. How the source made its calls: active means hit-call score of the fitted dose curve at least 0.9, where 1 is the maximum; inactive means score below 0.9.
# Molecular target: Paired box protein Pax-6 (Homo sapiens) (UniProt P26367)
# Experiment: ATG_Pax6_CIS: Attagene CIS-FACTORIAL HepG2 Assay for human Paired Box 6 (PAX6) (AID 2282956)
# Conditions: HepG2 CIS-FACTORIAL PAX6 reporter transcription, RNA readout; actives raise or lower the signal
# Procedure, shortened: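 HepG2 cells transiently transfected with multiplexed cis-promoter reporter units (endogenous TF activity) were dosed for 24 h. Reporter mRNA was quantified by RT-PCR, 6-FAM labeling, HpaI digestion and capillary electrophoresis; bidirectional fitting versus DMSO baseline.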
# Paired box protein Pax-6 (Homo sapiens), sequence (P26367 whole entry, looked up): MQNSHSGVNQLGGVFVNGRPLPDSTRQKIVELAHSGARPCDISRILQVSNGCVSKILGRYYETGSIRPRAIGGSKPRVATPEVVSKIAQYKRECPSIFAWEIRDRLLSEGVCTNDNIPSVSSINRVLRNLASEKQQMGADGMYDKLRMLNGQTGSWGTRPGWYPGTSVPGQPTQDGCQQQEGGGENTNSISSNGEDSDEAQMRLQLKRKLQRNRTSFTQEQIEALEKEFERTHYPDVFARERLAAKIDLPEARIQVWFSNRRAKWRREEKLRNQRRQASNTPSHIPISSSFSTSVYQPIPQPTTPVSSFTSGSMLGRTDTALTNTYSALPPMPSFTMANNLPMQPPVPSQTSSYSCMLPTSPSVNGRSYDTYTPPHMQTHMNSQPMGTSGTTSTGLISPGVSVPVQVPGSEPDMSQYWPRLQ
Structure (SMILES),outcome,AC50
C[N+](C)(C)CC(=O)O,inactive,–
O=S(=O)(c1ccccc1)c1ccccc1,inactive,–
Clc1ccc(-c2ccccc2)cc1,inactive,–
CN(C)C(=O)C(c1ccccc1)c1ccccc1,inactive,–
C=CCc1ccc(OC(=O)Cc2ccccc2)c(OC)c1,inactive,–
O=P(O)(Oc1ccccc1)Oc1ccccc1,inactive,–
CC1CCCC1.[C-]#[O+].[C-]#[O+].[C-]#[O+].[Mn],inactive,–
O=C(O)COc1ccccc1,inactive,–
[Cl][Sb]([Cl])[Cl],–,133 µM (active)
CCC(=O)c1ccc(Cl)cc1,inactive,–
Cc1ccc(N(SC(F)(Cl)Cl)S(=O)(=O)N(C)C)cc1,–,17.9 µM (active)
CC1(C)CC(=O)CC(C)(C)N1[O],inactive,–
SCc1ccco1,inactive,–
O=CNC(N1CCN(C(NC=O)C(Cl)(Cl)Cl)CC1)C(Cl)(Cl)Cl (stereo not given),inactive,–
Oc1cc(Cl)ccc1Cl,inactive,–
O=[N+]([O-])c1cc(C(F)(F)F)c(Cl)c([N+](=O)[O-])c1Cl,–,2.77 µM (active)
C[C@]12CCC(=O)C(O)=C1CC[C@@H]1[C@@H]2CC[C@]2(C)C(=O)CC[C@@H]12,inactive,–
CSc1nc(N=[N+]=[N-])nc(NC(C)C)n1,inactive,–
O=[N+]([O-])O.O=[N+]([O-])O.[Cd],–,1.79 µM (active)

# Tested on: not listed separately
# Experiment: ATG_PXRE_CIS: Attagene CIS-FACTORIAL HepG2 Assay for human Pregnane X Receptor Element (PXRE) (AID 2282957)
# Conditions: HepG2 Attagene CIS-FACTORIAL PXRE reporter, mRNA; actives raise or lower the signal
# Procedure, shortened: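 Cis-element reporter mRNA in human hepatoma HepG2 cells is measured 24 h post-dosing by RT-PCR, primer-extension labeling and capillary electrophoresis; gain or loss of signal is fitted relative to DMSO.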
Structure (SMILES),outcome,AC50
Nc1ccc(-c2ccc(N)c(N)c2)cc1N,inactive,–
C#CC1(O)CCCCC1,inactive,–
O=c1[nH]c(Cl)c(Cl)cc1Cl,–,38.7 µM (active)
CCC(C)c1cc(C(C)(C)C)cc(-n2nc3ccccc3n2)c1O (stereo not given),–,4.36 µM (active)
Nc1c(Cl)c(Cl)c(Cl)c(Cl)c1Cl,–,15.4 µM (active)
COC(=O)c1ccccc1S(=O)(=O)NC(=O)Nc1nc(C)cc(C)n1,inactive,–
Nc1ccccc1C(=O)OCCc1ccccc1,–,12.3 µM (active)
N#Cc1cccc(C#N)c1,inactive,–
O=C(O)CCCc1ccc(N(CCCl)CCCl)cc1,inactive,–
Nc1cc(Cl)cc(Cl)c1,inactive,–
COc1ncc(F)c2nc(S(=O)(=O)Nc3c(F)cccc3F)nn12,–,15.3 µM (active)
COC(C)(C)CCC[C@H](C)C/C=C/C(C)=C/C(=O)OC(C)C,–,1.43 µM (active)
[CH3][Sn]([CH3])([Cl])[Cl],inactive,–
BrCBr,inactive,–
CCc1cccc(C)c1N(C(=O)CCl)[C@@H](C)COC,–,0.474 µM (active)
O=P1(NCCCl)OCCCN1CCCl (stereo not given),–,50.2 µM (active)

Structure (SMILES),outcome,AC50
CC(Cc1ccc(C(C)(C)C)cc1)CN1C[C@@H](C)O[C@@H](C)C1 (stereo not given in full),–,4.18 µM (active)
O=C(O)c1cc[c]([Hg][Cl])cc1,inactive,–
C[N+](C)(C)CC(=O)O,inactive,–
O=S(=O)(c1ccccc1)c1ccccc1,–,20.1 µM (active)
Clc1ccc(-c2ccccc2)cc1,–,42.7 µM (active)
CN(C)C(=O)C(c1ccccc1)c1ccccc1,–,9.67 µM (active)
O=P(O)(Oc1ccccc1)Oc1ccccc1,–,74.2 µM (active)
CC1CCCC1.[C-]#[O+].[C-]#[O+].[C-]#[O+].[Mn],inactive,–
O=C(O)COc1ccccc1,inactive,–
Cc1ccc(N(SC(F)(Cl)Cl)S(=O)(=O)N(C)C)cc1,inactive,–
CC1(C)CC(=O)CC(C)(C)N1[O],–,33.2 µM (active)
Oc1cc(Cl)ccc1Cl,–,27.6 µM (active)
O=[N+]([O-])c1cc(C(F)(F)F)c(Cl)c([N+](=O)[O-])c1Cl,inactive,–
C[C@]12CCC(=O)C(O)=C1CC[C@@H]1[C@@H]2CC[C@]2(C)C(=O)CC[C@@H]12,–,11.2 µM (active)
CSc1nc(N=[N+]=[N-])nc(NC(C)C)n1,–,27.2 µM (active)
O=[N+]([O-])O.O=[N+]([O-])O.[Cd],–,0.872 µM (active)

# Tested on: not listed separately
# Experiment: ATG_PPRE_CIS: Attagene CIS-FACTORIAL HepG2 Assay for human Peroxisome Proliferator-activated Response Element (PPRE) (AID 2282958)
# Conditions: HepG2 PPRE cis-element reporter, Attagene transcription factor profiling; actives raise or lower the signal
# Procedure, shortened: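 Endogenous PPRE-driven transcription is measured in HepG2 cells carrying transfected multi-reporter constructs. Reporter transcripts are quantified by RT-PCR, HpaI digestion and capillary electrophoresis 24 h after dosing. DMSO baseline, bidirectional fit.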
Structure (SMILES),outcome,AC50
Nc1ccc(-c2ccc(N)c(N)c2)cc1N,inactive,–
CCOP(O)OCC,inactive,–
O=c1[nH]c(Cl)c(Cl)cc1Cl,–,15.8 µM (active)
CCC(C)c1cc(C(C)(C)C)cc(-n2nc3ccccc3n2)c1O (stereo not given),inactive,–
[CH3][Sn]([Cl])([Cl])[Cl],inactive,–
Nc1c(Cl)c(Cl)c(Cl)c(Cl)c1Cl,inactive,–
N#Cc1cccc(C#N)c1,inactive,–
O=C(O)CCCc1ccc(N(CCCl)CCCl)cc1,inactive,–
Nc1cc(Cl)cc(Cl)c1,inactive,–
[CH3][Sn]([CH3])([Cl])[Cl],inactive,–
BrCBr,inactive,–
CC(Cc1ccc(C(C)(C)C)cc1)CN1C[C@@H](C)O[C@@H](C)C1 (stereo not given in full),inactive,–
O=C(O)c1cc[c]([Hg][Cl])cc1,inactive,–
C[N+](C)(C)CC(=O)O,inactive,–
O=S(=O)(c1ccccc1)c1ccccc1,inactive,–
Clc1ccc(-c2ccccc2)cc1,inactive,–
CN(C)C(=O)C(c1ccccc1)c1ccccc1,inactive,–
C=CCc1ccc(OC(=O)Cc2ccccc2)c(OC)c1,inactive,–
CC1CCCC1.[C-]#[O+].[C-]#[O+].[C-]#[O+].[Mn],inactive,–
O=C(O)COc1ccccc1,inactive,–
[Cl][Sb]([Cl])[Cl],inactive,–
CCC(=O)c1ccc(Cl)cc1,inactive,–
Cc1ccc(N(SC(F)(Cl)Cl)S(=O)(=O)N(C)C)cc1,–,11.1 µM (active)
CC1(C)CC(=O)CC(C)(C)N1[O],inactive,–
SCc1ccco1,inactive,–
O=CNC(N1CCN(C(NC=O)C(Cl)(Cl)Cl)CC1)C(Cl)(Cl)Cl (stereo not given),inactive,–
Oc1cc(Cl)ccc1Cl,inactive,–
O=[N+]([O-])c1cc(C(F)(F)F)c(Cl)c([N+](=O)[O-])c1Cl,inactive,–
CSc1nc(N=[N+]=[N-])nc(NC(C)C)n1,inactive,–
